The values below come from PubChem BioAssay.

Active and inactive are the calls of the source. No rule for the calls is given here. Where a SMILES comes first, the peptide text is derived from it. The star is where a group is joined. Boc = CC(C)(C)OC(=O)*

In the assay the target is Pantothenate synthetase (Mycobacterium tuberculosis (strain ATCC 25618 / H37Rv)) (UniProt P9WIL5). The experiment in a line: Coupled enzyme confirmation of inhibitors against recombinant Mtb PanC (AID 375).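 Also: 0% = full reaction with vehicle and 100% = no enzyme background.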 The note with it: coupled enzyme assay; at 10 µM, active compounds read high.
Chain of Pantothenate synthetase (Mycobacterium tuberculosis (strain ATCC 25618 / H37Rv)) (P9WIL5 whole entry, looked up): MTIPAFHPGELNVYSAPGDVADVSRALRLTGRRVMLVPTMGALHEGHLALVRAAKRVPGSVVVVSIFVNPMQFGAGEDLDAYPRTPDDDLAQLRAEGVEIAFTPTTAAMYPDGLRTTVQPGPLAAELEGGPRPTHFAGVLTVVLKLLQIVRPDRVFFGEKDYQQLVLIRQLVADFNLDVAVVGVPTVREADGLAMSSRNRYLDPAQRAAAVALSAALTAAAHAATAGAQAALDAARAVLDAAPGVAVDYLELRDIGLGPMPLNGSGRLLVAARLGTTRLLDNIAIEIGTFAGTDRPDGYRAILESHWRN
Regarding `CC1(C)CN=C(N2CCN(c3ncnc4sc5c(c34)CCCC5)CC2)S1`, the inhibition (as a rule, the percentage by which the read-out fell short of the control) is 0% (inactive).
Consider `Cc1cc2ncc(C(=O)Nc3ccccc3)c(C)n2n1`, for which the inhibition was 7% (inactive).
Turning to `COc1cc(C)nc(OCCNC(=O)COc2ccc(Cl)cc2C)n1`, the inhibition is 5% (inactive).
`CCOC(=O)c1c(C)n(C)c2ccc(OC)c(NC(=O)CCN3CCSCC3)c12`: the inhibition is 2% (inactive).
As for `CCOc1ccccc1NC(=O)CN(c1ccc(C)cc1)S(=O)(=O)c1c(C)noc1C`, the inhibition is 9% (inactive).
With `CCOC(=O)Cc1nnc2c(Nc3ccccc3F)nc3nonc3n12`, the inhibition was 7% (inactive).
Take `CCOCCCNC(=O)C1CCN(S(=O)(=O)c2c(C)noc2/C=C\c2ccc(OC)cc2)CC1`: the inhibition was 8% (inactive).
On to `COCCNC(=S)c1ccc(OC)cc1`, for which the inhibition is 5% (inactive).
Consider `O=C(Nc1ccccn1)N1CCOCC1`, for which the inhibition is 4% (inactive).
Consider `CCc1cc(C)cc(OCCNC(=O)c2ncn[nH]2)c1`, for which the inhibition was 7% (inactive).
`O=C(CCc1ccccc1)Nc1ccncc1`: the inhibition was 0% (inactive).
With `C[C@H](NC(=O)Nc1ccccc1F)C(=O)O`, the inhibition was 2% (inactive).
On to `CCN(CC)S(=O)(=O)c1ccc2[nH]cc(C(=O)NCCC3=CCCCC3)c(=O)c2c1`, for which the inhibition was 0% (inactive).
With `Cn1c(=O)c(C(=O)Nc2cccnc2)c(O)c2ccccc21` the figure was 5% (inactive); with `O=C(c1ccco1)N1CCN(/C(=N/S(=O)(=O)c2cccs2)c2ccccc2Cl)CC1`, 0% (inactive); with `Cn1c(CSc2nc3ccccc3s2)nnc1SCC(=O)NCCN1CCOCC1`, 0% (inactive).
For the molecule `CC(C)(C)OC(=O)N1CCCC1C(=O)NC(Cc1ccccc1)C(=O)O` (stereo not drawn) (Boc-Pro-Phe-OH; configuration not given here), the inhibition was 4% (inactive).
Take `CCn1c(SCc2cccc(C(F)(F)F)c2)nnc1-c1ccco1`: the inhibition was 0% (inactive).
On to `O=C(OC1CCOC1=O)c1ccc2ccccc2n1` (stereo not given), for which the inhibition was 4% (inactive).
Turning to `O=C(C1CCCN(S(=O)(=O)c2cccc3nonc23)C1)N1CCC(Cc2ccccc2)CC1` (stereo not given), the inhibition is 3% (inactive).
With `O=C(CSc1ncnc2c1oc1ccccc12)Nc1ccccc1C(F)(F)F` the figure was 0% (inactive); with `CN(C)c1nc(N)nc(CSc2nnnn2-c2cccc3ccccc23)n1`, 0% (inactive); with `CC(NCCc1ccc(O)cc1)C(O)c1ccc(O)cc1` (stereo not given), 0% (inactive).
On to `COCC(C)NC(=O)NC(=O)c1ccc(Cl)cc1` (stereo not given), for which the inhibition was 0% (inactive).
The same measure for `COc1ccc(OC)c(C2C(C(=O)Nc3ccc(F)cc3)=C(C)Nc3nc(CCCO)nn32)c1` (stereo not given): 5% (inactive).
For `COc1ccc(NC(=O)CN2CCN(CC(=O)Nc3cc(OC)cc(OC)c3)CC2)cc1`, the inhibition was 8% (inactive).
On to `COc1ccc(N2CCN(C(=O)CSc3nnc(Cn4nnc5ccccc54)n3C)CC2)cc1`, for which the inhibition was 0% (inactive).
Regarding `O=C(CS(=O)(=O)c1cn(Cc2ccc(F)cc2)c2ccccc12)N1CCCCC1`, the inhibition was 0% (inactive).
Take `Cc1cnc(C(=O)Nc2ccc(N3CCN(C(=O)OC(C)(C)C)CC3)cc2)cn1`: the inhibition is 0% (inactive).
The same measure for `CC1CCN(c2oc(-c3ccccc3F)nc2C#N)CC1`: 4% (inactive); for `Cc1nc2sc(C(c3cccs3)N3CCC(C(N)=O)CC3)c(O)n2n1` (stereo not given): 2% (inactive).
In the case of `CCN1C(=O)c2ccccc2S(=O)c2ccc(C(=O)NC3CC3)cc21` (stereo not given), the inhibition is 6% (inactive).
With `C[C@]12CCC(=O)C=C1CC[C@@H]1[C@@H]2[C@@H](O)C[C@@]2(C)[C@H]1CC[C@]2(O)C(=O)CO` the figure was 0% (inactive).
With `CSc1ccccc1NC(=O)c1cnc2n(c1=O)CCS2`, the inhibition was 7% (inactive).
Turning to `CCOC(=O)c1cnc(-n2nc(C)cc2C)nc1Nc1ccc(N(C)C)cc1`, the inhibition is 8% (inactive).
On to `COc1cccc(NC(=O)C2CCN(c3ncccn3)CC2)c1`, for which the inhibition is 2% (inactive).
As for `Nc1nonc1-c1noc(CCCCCN2C(=O)c3ccccc3C2=O)n1`, the inhibition is 4% (inactive).
As to `COc1ccc(OC)c(S(=O)(=O)NCCC2=CCCCC2)c1`, the inhibition is 6% (inactive).
Regarding `CCn1cc(C(C)NC(=O)COc2ccc(Cl)cc2C)c(C)n1` (stereo not given), the inhibition was 0% (inactive).
As to `O=C(Nc1ccccc1C(=O)NCC1CCCO1)c1ccco1` (stereo not given), the inhibition was 1% (inactive).
